Data reported in PubChem BioAssay AID1159580 (chemical genetic matrix, 2015).
Among all 5,500 compounds or so, about 2,000 (36%) were called active. About 18% were inconclusive and are not listed. No stated cut-off is given here; in the data, active means normalized growth mostly below about 0.91 (no sharp cut-off); inconclusive means no clear call, values can overlap the other calls; inactive means mostly above about 0.92. The list shows a part of the results.

Assay: chemical genetic growth profiling, strain panel (AID 1159580);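 further: tested at 20 µM; growth read once vehicle control cultures reached saturation at 30 °C; 1 = growth at the plate median or of vehicle wells; lower values mean less growth of the strain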
Settings: growth OD

Measured: normalized growth

CO[C@@]12[C@@H]3NC3CN1C1=C(C(=O)C(N)=C(C)C1=O)[C@@H]2COC(N)=O (some centres not stated)
inactive: S. cerevisiae deletion strains, locus YJR075W, strain HOC1, active compounds read low 0.995 | S. cerevisiae deletion strains, locus YKL009W, strain mrt4, active compounds read low 0.964 | S. cerevisiae deletion strains, locus YKL068W, active compounds read low 0.984 | S. cerevisiae deletion strains, locus YKL085W, strain MDH1 (second series), active compounds read low 0.983 | S. cerevisiae deletion strains, locus YKL085W, strain MDH1, active compounds read low 0.983 | S. cerevisiae deletion strains, locus YKL160W, strain elf1, active compounds read low 0.974 | S. cerevisiae deletion strains, locus YKL190W, strain CNB1, active compounds read low 1 | S. cerevisiae deletion strains, locus YKR001C, strain vps1, active compounds read low 0.982 | S. cerevisiae deletion strains, locus YKR026C, strain gcn3, active compounds read low 0.964 | S. cerevisiae deletion strains, locus YKR091W, strain srl3, active compounds read low 0.959 | S. cerevisiae deletion strains, locus YLL001W, strain dnm1, active compounds read low 0.929 | S. cerevisiae deletion strains, locus YLL026W, active compounds read low 0.977 | S. cerevisiae deletion strains, locus YLL041C, strain sdh2, active compounds read low 0.977 | S. cerevisiae deletion strains, locus YLR027C, strain aat2, active compounds read low 0.953 | S. cerevisiae deletion strains, locus YLR039C, strain RIC1, active compounds read low 1.01 | S. cerevisiae deletion strains, locus YLR058C, strain SHM2, active compounds read low 0.999 | S. cerevisiae deletion strains, locus YLR102C, strain apc9, active compounds read low 0.986 | S. cerevisiae deletion strains, locus YLR113W, strain HOG1, active compounds read low 0.973 | S. cerevisiae deletion strains, locus YLR221C, strain rsa3, active compounds read low 1.01 | S. cerevisiae deletion strains, locus YLR258W, strain gsy2, active compounds read low 0.992 | S. cerevisiae deletion strains, locus YLR262C, strain YPT6 (second series), active compounds read low 0.938 | S. cerevisiae deletion strains, locus YLR262C, strain YPT6, active compounds read low 0.947 | S. cerevisiae deletion strains, locus YLR268W, strain sec22, active compounds read low 1.01 | S. cerevisiae deletion strains, locus YLR320W, strain mms22, active compounds read low 1.01 | S. cerevisiae deletion strains, locus YLR330W, strain CHS5, active compounds read low 0.987 | S. cerevisiae deletion strains, locus YLR342W, strain FKS1 (second series), active compounds read low 1 | S. cerevisiae deletion strains, locus YLR342W, strain FKS1, active compounds read low 0.952 | S. cerevisiae deletion strains, locus YLR357W, strain rsc2, active compounds read low 0.961 | S. cerevisiae deletion strains, locus YLR370C, strain arc18, active compounds read low 0.96 | S. cerevisiae deletion strains, locus YLR371W, strain rom2, active compounds read low 0.961 | S. cerevisiae deletion strains, locus YLR384C, strain iki3, active compounds read low 0.953 | S. cerevisiae deletion strains, locus YLR418C, strain cdc73, active compounds read low 1.05 | S. cerevisiae deletion strains, locus YML016C, strain PPZ1, active compounds read low 1 | S. cerevisiae deletion strains, locus YML032C, strain rad52, active compounds read low 0.96 | S. cerevisiae deletion strains, locus YML120C, strain ndi1, active compounds read low 0.94 | S. cerevisiae deletion strains, locus YML124C, strain tub3, active compounds read low 0.979 | S. cerevisiae deletion strains, locus YMR058W, strain fet3, active compounds read low 0.942 | S. cerevisiae deletion strains, locus YMR078C, strain ctf18, active compounds read low 0.975 | S. cerevisiae deletion strains, locus YMR125W, strain sto1, active compounds read low 0.982 | S. cerevisiae deletion strains, locus YMR129W, active compounds read low 0.975 | S. cerevisiae deletion strains, locus YMR205C, strain PFK2, active compounds read low 0.996 | S. cerevisiae deletion strains, locus YMR223W, strain ubp8, active compounds read low 0.977 | S. cerevisiae deletion strains, locus YMR231W, strain pep5, active compounds read low 0.949 | S. cerevisiae deletion strains, locus YMR263W, strain SAP30, active compounds read low 1.01 | S. cerevisiae deletion strains, locus YMR307W, strain GAS1, active compounds read low 1.02 | S. cerevisiae deletion strains, locus YNL067W, strain RPL9B, active compounds read low 1.02 | S. cerevisiae deletion strains, locus YNL071W, strain lat1, active compounds read low 0.971 | S. cerevisiae deletion strains, locus YNL128W, strain TEP1, active compounds read low 1 | S. cerevisiae deletion strains, locus YNL153C, strain GIM3, active compounds read low 1.03 | S. cerevisiae deletion strains, locus YNL183C, strain NPR1, active compounds read low 0.94 | S. cerevisiae deletion strains, locus YNL209W, strain ssb2, active compounds read low 0.972 | S. cerevisiae deletion strains, locus YNL233W, strain BNI4, active compounds read low 1.05 | S. cerevisiae deletion strains, locus YNL248C, strain rpa49, active compounds read low 0.99 | S. cerevisiae deletion strains, locus YNL250W, strain rad50, active compounds read low 0.975 | S. cerevisiae deletion strains, locus YNL271C, strain bni1, active compounds read low 0.979 | S. cerevisiae deletion strains, locus YNL298W, strain CLA4, active compounds read low 0.978 | S. cerevisiae deletion strains, locus YNL307C, strain MCK1, active compounds read low 0.979 | S. cerevisiae deletion strains, locus YNL322C, strain KRE1 (second series), active compounds read low 0.945 | S. cerevisiae deletion strains, locus YNL322C, strain KRE1, active compounds read low 0.997 | S. cerevisiae deletion strains, locus YNR049C, strain mso1, active compounds read low 0.978 | S. cerevisiae deletion strains, locus YNR052C, strain pop2, active compounds read low 0.96 | S. cerevisiae deletion strains, locus YOL006C, strain TOP1, active compounds read low 1.04 | S. cerevisiae deletion strains, locus YOL012C, strain htz1 0.963 | S. cerevisiae deletion strains, locus YOL147C, strain pex11, active compounds read low 0.984 | S. cerevisiae deletion strains, locus YOR001W, strain rrp6, active compounds read low 0.946 | S. cerevisiae deletion strains, locus YOR061W, strain CKA2, active compounds read low 1.01 | S. cerevisiae deletion strains, locus YOR069W, strain VPS5, active compounds read low 1 | S. cerevisiae deletion strains, locus YOR070C, strain gyp1, active compounds read low 0.993 | S. cerevisiae deletion strains, locus YOR080W, strain dia2, active compounds read low 0.968 | S. cerevisiae deletion strains, locus YOR083W, strain WHI5, active compounds read low 0.94 | S. cerevisiae deletion strains, locus YOR106W, strain vam3, active compounds read low 0.929 | S. cerevisiae deletion strains, locus YOR136W, strain idh2, active compounds read low 0.981 | S. cerevisiae deletion strains, locus YOR144C, strain elg1, active compounds read low 0.985 | S. cerevisiae deletion strains, locus YOR184W, strain ser1, active compounds read low 0.948 | S. cerevisiae deletion strains, locus YOR231W, strain MKK1, active compounds read low 0.982 | S. cerevisiae deletion strains, locus YOR265W, strain rbl2, active compounds read low 0.963 | S. cerevisiae deletion strains, locus YOR270C, strain vph1, active compounds read low 1 | S. cerevisiae deletion strains, locus YOR290C, strain snf2, active compounds read low 0.998 | S. cerevisiae deletion strains, locus YOR316C, strain cot1, active compounds read low 0.994 | S. cerevisiae deletion strains, locus YPL051W, strain arl3, active compounds read low 0.985 | S. cerevisiae deletion strains, locus YPL055C, strain LGE1, active compounds read low 1.02 | S. cerevisiae deletion strains, locus YPL078C, strain atp4, active compounds read low 0.921 | S. cerevisiae deletion strains, locus YPL106C, strain sse1, active compounds read low 0.951 | S. cerevisiae deletion strains, locus YPL240C, strain hsp82, active compounds read low 0.979 | S. cerevisiae deletion strains, locus YPL241C, strain CIN2, active compounds read low 0.998 | S. cerevisiae deletion strains, locus YPL256C, strain CLN2, active compounds read low 0.971 | S. cerevisiae deletion strains, locus YPR119W, strain clb2, active compounds read low 0.995 | S. cerevisiae deletion strains, locus YPR141C, strain kar3, active compounds read low 0.983 | S. cerevisiae deletion strains, locus YPR163C, strain tif3, active compounds read low 0.966 | S. cerevisiae deletion strains, locus YPR167C, strain met16, active compounds read low 0.987 | S. cerevisiae deletion strains, strain wtn01, active compounds read low 1.02 | S. cerevisiae strains, strain wild type, active compounds read low 0.997
